Assay outcomes: PubChem, Sanford-Burnham Center for Chemical Genomics
TIM10 inh = inhibits growth of TIM10 yeast strain; S. cerevisiae TIM10 strain growth, BacTiter-Glo luminescence, 24 h; inhibition, % at 10 µM; 330,000 tested, 1.4% active; AID 463195;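 active = inhibition of 40% or more at the single tested concentration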;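 note: wild-type TIM10 isogenic control strain grown at permissive 25 °C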
NALP1 inh = inhibitors of NALP1 inflammasome in yeast; S. cerevisiae NALP1/ASC/caspase-1 growth, X-gal OD620, 72 h; inhibition, % at 10 µM; 280,000 tested, 0.61% active; AID 2071; in the data active = inhibition mostly above about 24%, no sharp cut-off; inactive = mostly below about 32%
NLRP3 yeast inh = NALP3 inhibition in yeast | Yeast reconstituted NLRP3/ASC/caspase-1, beta-gal luminescence, 24 h | inhibition, % at 10 µM | 330,000 tested, 0.39% active | AID 2825;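 active = inhibition of 50% or more; inactive = inhibition below 50%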;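 note: plate controls were induced DMSO wells for no effect and uninduced yeast grown without galactose for full effect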
tim23-1 inh = tim23-1 yeast growth inhibition; AID 463212; S. cerevisiae tim23-1 growth, BacTiter-Glo luminescence, 24 h; inhibition, % at 20 µM; 330,000 tested, 1.3% active;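 active = growth inhibition of the mutant yeast at or above 50%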;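 note: temperature-sensitive mutant grown at 25 °C; plate controls were DMSO-treated mutant yeast for no effect and medium wells lacking yeast for full effect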
tim10-1 inh = growth inhibitors of tim10-1 mutant yeast | inhibition, % at 20 µM | 330,000 tested, 2.2% active | S. cerevisiae tim10-1 ts strain growth, BacTiter-Glo, 24 h;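 active = inhibition of at least 40%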;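 note: mutant grown at 25 °C; 0% = DMSO wells with yeast and 100% = wells holding no yeast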
tim10-1 confirm = tim10-1 yeast growth inhibition, confirmed | S. cerevisiae tim10-1 ts strain growth, BacTiter-Glo, 24 h | AID 463213 | inhibition, % at 20 µM | 7,400 tested, 56% active | shares compounds with tim10-1 inh;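 active = inhibition of yeast growth at or above a set limit in either of two repeat tests at 20 µM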;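 note: tim10-1 mutant grown at permissive 25 °C to find synthetic lethal compounds; 0% = DMSO yeast wells and 100% = medium wells without yeast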
Numbers without * were called inactive; x = no result given. An excerpt weighted towards active compounds, which were near 4.1% of everything screened.

SMILES	TIM10 inh	NALP1 inh	NLRP3 yeast inh	tim23-1 inh	tim10-1 inh	tim10-1 confirm
COc1ccc(-c2cc(C3CC3)nc3sc(C#N)c(N)c23)cc1	35	31	28	47	44*	57*
Cn1ncc2c(=O)n(CC(=O)NC34CC5CC(CC(C5)C3)C4)cnc21	-4	2	-6	-2	1	x
COc1ccccc1NC(CC(=O)c1ccccc1)C(=O)OCC(=O)c1ccc(C)cc1 (stereo unspecified)	28	38	-20	26	17	x
CCCCNC(=O)CNC(=S)N(Cc1ccccc1)Cc1cccs1	8	-1	-10	14	47*	28
O=C(NCCN1C(=O)S/C(=C/c2cccnc2)C1=O)c1cccs1	29	x	11	43	44*	26
CC(C)(C)OC(=O)C[C@@H]1C/C=C\C[C@H](CC(=O)N(CCO)Cc2ccccc2)C(=O)N[C@@H](Cc2c[nH]c3ccccc23)COC1=O	5	x	17	0	3	x
O=C(Nc1cccc(S(=O)(=O)Nc2ccc(Cl)cc2)c1)c1ccccn1	6	x	17	48	-4	x
CN(C(=S)NC(=O)c1ccc(Cl)cc1)C1CCCCC1	31	2	38	24	42*	10
CCN1/C(=C\C=C(C(C)=O)C(C)=O)Sc2ccccc21	20	4	28	8	7	x
N#Cc1nc(COc2ccc(Cl)cc2Cl)oc1N1CCOCC1	32	4	19	30	41*	25
CCC(=O)NC(c1ccccc1OC)c1ccc2cccnc2c1O (stereo unspecified)	20	-62	16	9	33	x
COc1ccc(C(O)(C2CCCCC2)C(CN2CCOCC2)c2ccccc2)cc1 (stereo unspecified)	19	6	5	34	36	x
CCC(C)c1ccc(NC(=S)Nc2ccc(OC)cc2C)cc1 (stereo unspecified)	32	16	27	45	45*	36*
Cc1ccc(-n2nc(C)c(NS(=O)(=O)c3ccccc3)c2C)cc1C	27	3	7	28	39	x
COc1ccc(Br)cc1[C@H]1[C@H]2C=CC[C@@H](C)[C@@H]2C(=O)N1Cc1ccccc1	10	x	19	12	60*	42*
O=C(O)c1ccccc1C(=O)NC1CCCc2ccccc21 (stereo unspecified)	2	6	13	5	-1	x
Cc1ccc(C(=O)C(C)N(C(=O)c2ccc(Cl)cc2Cl)N2C(=O)CCCC2=O)cc1 (stereo unspecified)	24	9	11	12	21	x
CC(C(=O)NC1CCCC1)N(C(=O)c1snc(C(N)=O)c1N)c1ccc2c(c1)OCCO2 (stereo unspecified)	-9	13	0	8	9	x
CN(C)c1ccc(NC(=O)CCN2CCN(c3ccccn3)CC2)cc1	-3	14	12	3	7	x
Cc1cccc(-c2oc3ccccc3c2C#CCCCCO)c1	8	21	1	6	18	x
COCc1ccc(-c2c(-c3ccsc3)sc3ccccc23)cc1	-3	x	4	3	0	x
Cc1ccc(C(=O)N2CCCC(N3CCN(c4cccc(C(F)(F)F)c4)CC3)C2)s1 (stereo unspecified)	18	23	10	35	42*	21
CN(C)c1ccc(C(=S)N2CCN(c3ccccc3)CC2)cc1	32	-13	4	43	46*	36*
CN(/N=C/c1ccc([N+](=O)[O-])o1)c1ccccc1	34	5	36	37	52*	41*
CCCCNC(=S)NCc1ccc2[nH]c3c(c2c1)CCCC3	33	-9	14	49	40*	10
SMILES	TIM10 inh	NALP1 inh	NLRP3 yeast inh	tim23-1 inh	tim10-1 inh	tim10-1 confirm
Cc1ccccc1C(=O)OCC(=O)N(C)c1ccccc1	16	-1	5	37	52*	31*
COc1cc(OC)c(/C=N/N2CCN(c3ccccc3OC)CC2)c(OC)c1	0	23	12	16	1	x
O=C(NCc1ccco1)c1cnn2c(C(F)F)cc(-c3ccccc3)nc12	-17	15	23	-10	-7	x
CCCOc1ccc(C(=O)NC2CCSc3ccccc32)cc1 (stereo unspecified)	-2	16	27	9	11	x
C[C@H](CO)N1C[C@H](C)[C@@H](CN(C)Cc2ccccc2)Oc2ccc(NC(=O)CCCCCC(=O)Nc3ccccc3N)cc2C1=O	-2	x	12	-6	-9	x
COC(=O)c1ccc(Sc2nnnn2-c2ccccc2)c([N+](=O)[O-])c1	25	10	0	42	50*	35*
COc1cc(SC)ccc1C(=O)NNC(=O)c1cc(C)oc1C	23	x	34	44	53*	26
CN(C)Cc1nc2c(c(=O)[nH]1)C(C)(C)Cc1ccccc1-2	-9	22	21	18	15	x
CC(C)N=C1NN=C(c2ccc(Cl)c(Cl)c2)CS1	12	21	15	36	48*	25
COc1ccc(-c2cc(-c3cc(F)ccc3O)[nH]n2)cc1OC	38	5	20	25	40	14
CCCCCCCCCCCCN1[C@@H](CC(=O)O)c2cc(C(F)(F)F)ccc2S1(=O)=O	-4	x	4	4	64*	14
COc1ccccc1/C=C/C(=O)c1ccc(Cl)cc1	33	7	-15	26	32	x
N#C/C(=C\c1c[nH]c2ccc(Br)cc12)c1ccccn1	19	-3	21	47	48*	35*
COc1ccc([C@H]2CC(=O)C=C(c3ccc(CNC(=O)OC(C)(C)C)cc3)C2)cc1	18	x	29	29	20	x
O=C(NCc1ccccc1Cl)C(=O)NCC1OCCN1S(=O)(=O)c1cccs1 (stereo unspecified)	0	-43	3	13	11	x
Cc1cccc(C)c1OCC(O)Cn1c2ccccc2c2ccccc21 (stereo unspecified)	31	10	21	10	45*	5
Cc1ccc(OCC(=O)Nc2cnn(CCCC(=O)O)c2)c([N+](=O)[O-])c1	13	4	1	2	-6	x
S=C(Nc1ccccc1)Nc1nccs1	18	12	45	32	42*	18
CCOC(=O)C1=C(CSc2nc(-c3ccncc3)ccc2C#N)OC(N)=C(C#N)C1c1ccc(OC)cc1 (stereo unspecified)	21	12	12	48	45*	23
CCOc1ccccc1N/C(=C(/C(Cl)=C(Cl)Cl)[N+](=O)[O-])n1cncn1	17	4	5	19	15	x
O=C(Nc1nccs1)c1ccc(-c2ccccc2[N+](=O)[O-])o1	19	13	-1	29	-2	x
CC(=O)Nc1ccc(-c2cc(NC(C)=O)n(-c3ccccc3)n2)cc1	-4	35	2	-12	-18	x
S=C(N/N=C/c1cccc2ccccc12)Nc1cccc(Cl)c1	-2	-4	26	27	43*	37*
